# Results published in ChEMBL document CHEMBL1961873, “Compounds: GSK PKIS; Assays: Nanosyn kinase panel” (2012).
# Key:
# [1] = target: Platelet-derived growth factor receptor beta (Homo sapiens) (UniProt P09619); settings: at 1 µM;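 note: each value is a mean percent inhibition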
# [2] = target: Tyrosine-protein kinase FRK (Homo sapiens) (UniProt P42685); settings: at 0.1 µM
# [3] = target: Tyrosine-protein kinase FRK (Homo sapiens) (UniProt P42685); settings: at 1 µM
# [4] = target: Protein-tyrosine kinase 2-beta (Homo sapiens) (UniProt Q14289); settings: at 0.1 µM
# Protein-tyrosine kinase 2-beta (Homo sapiens), sequence (Q14289 whole entry, looked up): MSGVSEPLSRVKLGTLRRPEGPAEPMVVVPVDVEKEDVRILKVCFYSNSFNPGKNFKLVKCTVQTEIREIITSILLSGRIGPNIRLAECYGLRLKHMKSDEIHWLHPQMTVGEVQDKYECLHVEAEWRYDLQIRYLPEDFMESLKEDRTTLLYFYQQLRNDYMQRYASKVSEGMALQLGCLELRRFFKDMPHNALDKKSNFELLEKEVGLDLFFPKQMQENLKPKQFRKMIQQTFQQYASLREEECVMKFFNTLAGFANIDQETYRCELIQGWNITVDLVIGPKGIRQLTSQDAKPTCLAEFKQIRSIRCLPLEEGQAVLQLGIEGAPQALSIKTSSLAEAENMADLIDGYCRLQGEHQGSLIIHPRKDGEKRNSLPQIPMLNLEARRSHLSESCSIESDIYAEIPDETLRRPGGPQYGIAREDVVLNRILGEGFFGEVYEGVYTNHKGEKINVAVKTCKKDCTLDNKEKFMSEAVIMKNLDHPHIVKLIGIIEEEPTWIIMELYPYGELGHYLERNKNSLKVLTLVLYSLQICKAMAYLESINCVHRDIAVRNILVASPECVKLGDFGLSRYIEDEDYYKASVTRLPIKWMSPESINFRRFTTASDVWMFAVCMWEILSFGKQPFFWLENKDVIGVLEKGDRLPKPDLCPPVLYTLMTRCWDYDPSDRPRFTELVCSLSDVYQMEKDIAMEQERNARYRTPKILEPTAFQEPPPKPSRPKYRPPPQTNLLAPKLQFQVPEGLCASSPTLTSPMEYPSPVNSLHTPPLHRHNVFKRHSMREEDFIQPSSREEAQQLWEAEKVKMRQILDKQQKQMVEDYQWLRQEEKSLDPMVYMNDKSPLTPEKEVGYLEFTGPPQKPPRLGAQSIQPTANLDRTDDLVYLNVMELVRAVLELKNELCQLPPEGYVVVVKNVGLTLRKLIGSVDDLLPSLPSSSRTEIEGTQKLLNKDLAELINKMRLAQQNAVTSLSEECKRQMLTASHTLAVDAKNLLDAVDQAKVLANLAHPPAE
# [5] = target: Protein-tyrosine kinase 2-beta (Homo sapiens) (UniProt Q14289); settings: at 1 µM
# [6] = target: Proto-oncogene tyrosine-protein kinase receptor Ret (Homo sapiens) (UniProt P07949); settings: at 0.1 µM
# Proto-oncogene tyrosine-protein kinase receptor Ret (Homo sapiens), sequence (P07949 whole entry): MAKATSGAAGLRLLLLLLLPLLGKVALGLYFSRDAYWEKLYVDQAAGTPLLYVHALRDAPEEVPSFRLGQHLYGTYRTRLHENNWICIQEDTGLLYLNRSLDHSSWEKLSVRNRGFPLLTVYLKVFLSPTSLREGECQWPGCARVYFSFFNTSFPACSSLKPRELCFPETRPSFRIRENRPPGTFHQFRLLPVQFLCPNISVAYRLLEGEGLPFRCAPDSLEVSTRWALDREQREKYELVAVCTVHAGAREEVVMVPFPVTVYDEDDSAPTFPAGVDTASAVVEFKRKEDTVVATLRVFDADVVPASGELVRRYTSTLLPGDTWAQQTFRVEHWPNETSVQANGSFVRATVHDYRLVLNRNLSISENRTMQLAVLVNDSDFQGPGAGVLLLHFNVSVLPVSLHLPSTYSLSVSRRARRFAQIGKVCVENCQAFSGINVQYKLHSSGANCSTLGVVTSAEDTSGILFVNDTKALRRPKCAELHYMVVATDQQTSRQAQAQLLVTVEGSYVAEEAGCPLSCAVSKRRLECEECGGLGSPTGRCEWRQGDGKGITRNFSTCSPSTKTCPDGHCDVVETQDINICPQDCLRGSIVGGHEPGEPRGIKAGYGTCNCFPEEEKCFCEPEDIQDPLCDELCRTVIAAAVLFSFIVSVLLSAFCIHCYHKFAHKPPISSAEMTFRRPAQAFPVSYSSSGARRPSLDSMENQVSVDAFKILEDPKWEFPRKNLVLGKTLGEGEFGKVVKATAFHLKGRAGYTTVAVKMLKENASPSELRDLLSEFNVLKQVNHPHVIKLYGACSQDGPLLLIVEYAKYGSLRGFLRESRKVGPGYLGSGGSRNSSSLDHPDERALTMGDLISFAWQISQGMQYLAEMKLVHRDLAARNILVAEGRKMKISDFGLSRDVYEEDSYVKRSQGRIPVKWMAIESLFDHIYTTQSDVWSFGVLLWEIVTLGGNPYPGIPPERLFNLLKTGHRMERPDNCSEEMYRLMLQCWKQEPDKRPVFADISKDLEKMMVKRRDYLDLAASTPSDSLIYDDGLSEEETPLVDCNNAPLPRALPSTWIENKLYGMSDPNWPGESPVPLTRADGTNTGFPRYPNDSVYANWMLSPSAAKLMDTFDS
# [7] = target: Proto-oncogene tyrosine-protein kinase receptor Ret (Homo sapiens) (UniProt P07949); settings: at 1 µM
# [8] = test system: Proto-oncogene tyrosine-protein kinase receptor Ret (Homo sapiens), P07949 [V804L]; settings: at 0.1 µM
# Proto-oncogene tyrosine-protein kinase receptor Ret (Homo sapiens), P07949 [V804L], sequence (P07949 whole entry V804L): as the sequence (P07949 whole entry) above, with V804L counted along it
# [9] = test system: Proto-oncogene tyrosine-protein kinase receptor Ret (Homo sapiens), P07949 [V804L]; settings: at 1 µM
# [10] = test system: Proto-oncogene tyrosine-protein kinase receptor Ret (Homo sapiens), P07949 [Y791F]; settings: at 0.1 µM
# Proto-oncogene tyrosine-protein kinase receptor Ret (Homo sapiens), P07949 [Y791F], sequence (P07949 whole entry Y791F): as the sequence (P07949 whole entry) above, with Y791F counted along it
# [11] = test system: Proto-oncogene tyrosine-protein kinase receptor Ret (Homo sapiens), P07949 [Y791F]; settings: at 1 µM
# [12] = target: Macrophage-stimulating protein receptor (Homo sapiens) (UniProt Q04912); settings: at 0.1 µM
# [13] = target: Macrophage-stimulating protein receptor (Homo sapiens) (UniProt Q04912); settings: at 1 µM
# [14] = target: Proto-oncogene tyrosine-protein kinase ROS (Homo sapiens) (UniProt P08922); settings: at 0.1 µM
# [15] = target: Proto-oncogene tyrosine-protein kinase ROS (Homo sapiens) (UniProt P08922); settings: at 1 µM
# [16] = target: Proto-oncogene tyrosine-protein kinase Src (Homo sapiens) (UniProt P12931); settings: at 0.1 µM
# Proto-oncogene tyrosine-protein kinase Src (Homo sapiens), sequence (P12931 2-536 limits assumed): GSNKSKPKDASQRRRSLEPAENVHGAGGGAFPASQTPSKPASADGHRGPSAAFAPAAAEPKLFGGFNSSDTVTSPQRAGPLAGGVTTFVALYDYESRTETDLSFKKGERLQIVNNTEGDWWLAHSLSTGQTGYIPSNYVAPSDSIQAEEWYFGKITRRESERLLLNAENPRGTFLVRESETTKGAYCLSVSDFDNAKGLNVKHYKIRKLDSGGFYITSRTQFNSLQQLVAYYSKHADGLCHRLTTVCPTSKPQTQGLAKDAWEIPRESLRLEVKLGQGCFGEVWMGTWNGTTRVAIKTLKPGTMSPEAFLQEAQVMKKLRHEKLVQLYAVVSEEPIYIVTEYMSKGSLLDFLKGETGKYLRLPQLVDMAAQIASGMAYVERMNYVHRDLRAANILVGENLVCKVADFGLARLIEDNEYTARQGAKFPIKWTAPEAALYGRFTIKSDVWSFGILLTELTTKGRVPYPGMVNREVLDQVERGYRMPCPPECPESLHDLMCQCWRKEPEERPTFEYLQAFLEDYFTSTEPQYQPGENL
# [17] = target: Proto-oncogene tyrosine-protein kinase Src (Homo sapiens) (UniProt P12931); settings: at 1 µM
# [18] = target: Tyrosine-protein kinase Srms (Homo sapiens) (UniProt Q9H3Y6); settings: at 0.1 µM
# Tyrosine-protein kinase Srms (Homo sapiens), sequence (Q9H3Y6 whole entry): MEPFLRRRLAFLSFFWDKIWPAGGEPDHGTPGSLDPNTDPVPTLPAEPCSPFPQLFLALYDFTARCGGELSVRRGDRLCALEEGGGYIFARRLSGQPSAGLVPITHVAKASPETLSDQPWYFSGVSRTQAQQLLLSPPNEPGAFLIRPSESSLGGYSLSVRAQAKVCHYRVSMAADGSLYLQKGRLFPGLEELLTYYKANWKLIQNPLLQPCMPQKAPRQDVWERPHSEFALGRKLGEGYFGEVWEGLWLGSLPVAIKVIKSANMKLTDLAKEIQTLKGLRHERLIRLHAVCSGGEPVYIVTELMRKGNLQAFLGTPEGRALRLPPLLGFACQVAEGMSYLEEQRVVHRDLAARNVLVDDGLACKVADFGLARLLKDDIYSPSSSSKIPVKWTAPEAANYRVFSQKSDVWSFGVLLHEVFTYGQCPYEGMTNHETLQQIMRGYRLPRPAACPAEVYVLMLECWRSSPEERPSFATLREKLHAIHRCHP
# [19] = target: Tyrosine-protein kinase Srms (Homo sapiens) (UniProt Q9H3Y6); settings: at 1 µM
# [20] = target: Tyrosine-protein kinase SYK (Homo sapiens) (UniProt P43405); settings: at 0.1 µM;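 note: reported percentages are mean inhibition values for SYK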
# Tyrosine-protein kinase FRK (Homo sapiens), sequence (P42685 whole entry): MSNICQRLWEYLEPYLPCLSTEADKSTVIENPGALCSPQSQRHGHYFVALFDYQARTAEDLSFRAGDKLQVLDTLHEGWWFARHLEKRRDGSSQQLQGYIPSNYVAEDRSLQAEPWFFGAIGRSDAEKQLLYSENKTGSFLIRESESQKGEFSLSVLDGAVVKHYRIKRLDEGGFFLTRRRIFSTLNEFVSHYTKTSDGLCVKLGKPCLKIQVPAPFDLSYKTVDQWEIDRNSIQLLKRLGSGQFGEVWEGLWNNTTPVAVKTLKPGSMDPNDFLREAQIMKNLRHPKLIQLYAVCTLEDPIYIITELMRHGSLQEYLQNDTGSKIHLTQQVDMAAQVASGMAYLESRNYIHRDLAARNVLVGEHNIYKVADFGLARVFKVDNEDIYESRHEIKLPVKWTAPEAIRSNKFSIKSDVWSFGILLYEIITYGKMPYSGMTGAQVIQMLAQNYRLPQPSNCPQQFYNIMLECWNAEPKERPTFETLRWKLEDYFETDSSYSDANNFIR
# Platelet-derived growth factor receptor beta (Homo sapiens), sequence (P09619 whole entry): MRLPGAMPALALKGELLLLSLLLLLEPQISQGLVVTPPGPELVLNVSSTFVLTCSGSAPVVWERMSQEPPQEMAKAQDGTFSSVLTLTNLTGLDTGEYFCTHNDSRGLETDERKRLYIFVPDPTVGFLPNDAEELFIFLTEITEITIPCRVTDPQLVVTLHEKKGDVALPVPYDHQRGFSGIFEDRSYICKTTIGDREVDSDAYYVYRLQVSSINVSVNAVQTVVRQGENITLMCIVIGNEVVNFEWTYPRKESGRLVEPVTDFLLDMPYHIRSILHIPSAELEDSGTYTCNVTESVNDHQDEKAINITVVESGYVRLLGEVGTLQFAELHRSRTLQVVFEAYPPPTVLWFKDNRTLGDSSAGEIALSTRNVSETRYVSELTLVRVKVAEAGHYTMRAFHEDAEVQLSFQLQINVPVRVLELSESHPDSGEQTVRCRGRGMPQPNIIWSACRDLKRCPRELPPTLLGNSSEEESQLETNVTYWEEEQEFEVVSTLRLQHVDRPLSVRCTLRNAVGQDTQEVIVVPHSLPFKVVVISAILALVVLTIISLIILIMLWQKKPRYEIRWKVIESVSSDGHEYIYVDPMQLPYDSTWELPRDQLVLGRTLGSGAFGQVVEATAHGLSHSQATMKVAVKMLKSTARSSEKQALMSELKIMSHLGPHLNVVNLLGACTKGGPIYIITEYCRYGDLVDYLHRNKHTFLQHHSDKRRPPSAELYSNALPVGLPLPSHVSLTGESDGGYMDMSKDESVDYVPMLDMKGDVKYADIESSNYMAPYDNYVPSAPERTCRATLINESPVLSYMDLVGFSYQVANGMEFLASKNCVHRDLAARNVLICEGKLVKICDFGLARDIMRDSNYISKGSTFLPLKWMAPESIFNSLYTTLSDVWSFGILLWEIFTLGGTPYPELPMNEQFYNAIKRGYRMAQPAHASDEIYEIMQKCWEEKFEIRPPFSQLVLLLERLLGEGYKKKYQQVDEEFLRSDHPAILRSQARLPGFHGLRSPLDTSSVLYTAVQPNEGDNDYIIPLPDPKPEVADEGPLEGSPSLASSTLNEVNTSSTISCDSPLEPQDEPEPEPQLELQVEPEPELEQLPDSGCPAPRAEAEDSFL
Structure (SMILES),inhibition [1] [%],inhibition [2] [%],inhibition [3] [%],inhibition [4] [%],inhibition [5] [%],inhibition [6] [%],inhibition [7] [%],inhibition [8] [%],inhibition [9] [%],inhibition [10] [%],inhibition [11] [%],inhibition [12] [%],inhibition [13] [%],inhibition [14] [%],inhibition [15] [%],inhibition [16] [%],inhibition [17] [%],inhibition [18] [%],inhibition [19] [%],inhibition [20] [%]
CCn1c(-c2nonc2N)nc2c(C#CC(C)(C)O)nc(OC[C@H](N)c3ccccc3)cc21,57.2,-0.38,2.68,1.28,9.96,6.89,38,1.38,6.67,18.6,41.3,4.34,-1.45,9.15,9.48,8.29,13.7,2.09,1.99,2.17
CCOc1ccc2c(-c3ccnc(Nc4cccc(C(F)(F)F)c4)n3)cnn2n1,20.5,2.02,0.63,-2,3.33,0.9,5.18,5.38,6.22,7.78,12.4,4.92,-3.11,2.05,15,4.83,3.76,-3.13,-1.56,-1.67
c1ccc(-c2nc3n(c2-c2ccc4c(c2)OCO4)CCC3)nc1,4.62,0.91,0.2,5.1,6.96,2.81,4.44,1.37,1.16,2.63,1.82,0.69,1.59,4.52,4.91,-7.85,2.73,-0.53,-1.55,-1.33
Cc1cccc(Nc2ncc(-c3ccccc3)o2)c1,37.2,-0.04,3.76,-0.77,4.02,1.88,7.33,0.92,4.53,2.77,6.11,3.38,-0.6,6.3,7.89,8.62,19.3,0.16,-0.12,1.35
CCn1c(-c2nonc2N)nc2ccccc21,5.69,0.05,1.69,4.43,7.84,1.65,3.15,2.56,0.52,4.13,3.18,1.17,2.21,9.11,15.9,11.4,6.84,1.09,2.1,0.68
CCn1c(-c2nonc2N)nc2cnc(Oc3cccc(NC(=O)c4ccc(N(C)C)cc4)c3)cc21,6.43,1.12,0.64,1.13,3.58,3.06,4.26,3.42,6.51,3.78,1.39,1.95,1.27,2.49,3.39,3.64,1.89,-0.5,6.2,-1.42
COC(=O)c1sc(-n2cnc3cc(OC)c(OC)cc32)cc1OCc1ccccc1C(F)(F)F,54.9,2.68,2.31,11.6,10.7,24.8,64.5,9.09,27.8,25.1,52.3,0.58,1.46,6.32,12.3,1.51,24.7,-2.13,-3.45,-5.15
COc1ccc(-c2cc3c(N)ncnc3o2)cc1,11.2,0.49,0.16,-4.88,8.21,-1.19,0.94,0.48,2.98,2.13,4.56,-4.17,-1.06,2.19,4.11,-1.14,7.59,1.52,3.06,0.62
CC(=O)NCc1cccc(C#Cc2cncnc2Nc2ccc(OCc3cccc(F)c3)c(Cl)c2)c1,6.15,1.61,1.03,3.96,0.92,3.99,20.2,2.58,6.73,1.6,3.42,5.44,5.62,3.92,4.54,0.53,2.01,0.33,-1.05,-2.37
Clc1ccc(-c2nn3ncccc3c2-c2ccnc(Nc3ccccc3)n2)cc1,39.4,0.95,3.48,7.96,14.7,8.76,42,4.29,4.92,9.6,42.2,-2.2,4.63,4.17,9.1,6.5,39.3,1.99,5.97,-4.66
[O-][S+]1CCN(Cc2ccc(-c3ccc4ncnc(Nc5ccc(OCc6cccc(F)c6)c(Cl)c5)c4c3)o2)CC1,8,4.01,4.89,4.76,11.7,3.9,8.36,7.71,16.5,6.06,9.63,3.82,6.8,4.15,2.36,8.56,10.2,0.4,-1.62,2.13
O=C(Nc1n[nH]c2cc(-c3ccc(F)cc3)ccc12)C1CC1,7.77,1.74,2.21,9.12,9.39,2.79,3.73,2.36,3.06,4.2,2.03,3.73,1.45,4.52,6.57,0.9,6.35,-1.28,-0.73,-3.9
Nc1ncc(-c2cccc(S(N)(=O)=O)c2)c2scc(-c3ccc(F)c(Cl)c3)c12,53.4,2.22,14.2,2.23,20.8,11.8,49,5.58,7.48,12.4,50.2,1.48,15.8,-0.54,6.78,19.6,57.1,-1.03,6.75,0.28
Fc1ccc(-c2nn3ncccc3c2-c2ccnc(Nc3ccc4c(c3)OCCO4)n2)cc1,69.7,5.64,25.4,16.4,44,23.5,64.9,4.29,4.6,30.8,65.8,-2.95,4.64,4.11,10.9,40.2,83.9,-0.06,9.83,-5.37
